# According to PubChem BioAssay (EPA / NIEHS):
# Records with an inconclusive call do not appear. The source made the active and inactive calls. The calls were made as follows: active = hit-call score of the fitted dose curve at least 0.9, where 1 is the maximum; inconclusive = response in the unintended direction; inactive = score below 0.9.
# Target: human Peroxisome Proliferator-activated Receptor alpha (PPARa), PPARA (gene 5465) (UniProt Q07869)
# Assay: ATG_PPARa_TRANS: Attagene TRANS-FACTORIAL HepG2 Assay for human Peroxisome Proliferator-activated Receptor alpha (PPARa) (AID 2283001);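 as to AC50: potency for gain of reporter signal over DMSO so agonist or activator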
# In short: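 Read-out is fluorescence of reporter cDNA fragments resolved by capillary electrophoresis after RT-PCR. Human HepG2 liver cells carried transfected PPARa-Gal4 chimera and GAL4-UAS reporter units, treated 24 h; activity scored as increase over DMSO.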
# human Peroxisome Proliferator-activated Receptor alpha (PPARa), PPARA (gene 5465), sequence (Q07869 whole entry, looked up): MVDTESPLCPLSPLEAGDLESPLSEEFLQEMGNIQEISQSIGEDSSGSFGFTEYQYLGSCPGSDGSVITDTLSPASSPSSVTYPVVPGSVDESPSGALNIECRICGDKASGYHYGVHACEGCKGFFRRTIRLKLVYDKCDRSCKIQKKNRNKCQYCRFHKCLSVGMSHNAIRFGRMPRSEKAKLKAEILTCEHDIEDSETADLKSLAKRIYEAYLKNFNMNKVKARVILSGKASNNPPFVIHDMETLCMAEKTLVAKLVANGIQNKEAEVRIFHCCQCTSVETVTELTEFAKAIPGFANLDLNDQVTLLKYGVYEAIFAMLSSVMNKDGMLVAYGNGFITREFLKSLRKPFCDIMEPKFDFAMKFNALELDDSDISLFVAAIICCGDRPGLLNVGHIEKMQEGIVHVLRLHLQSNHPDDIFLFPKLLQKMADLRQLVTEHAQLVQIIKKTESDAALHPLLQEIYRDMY
SMILES,AC50,outcome
Clc1ccc2c(c1)C(N1CCNCC1)=Nc1ccccc1O2,53.9 µM (active),
Nc1ccc(S(=O)(=O)O)c(N)c1,,inactive
O=Cc1ccc(Cl)c([N+](=O)[O-])c1,,inactive
COc1cc2ncnc(Nc3cccc(Cl)c3)c2cc1OC,,inactive
O=C1CCCCCCCCCCCCCCO1,100 µM (active),
O=C(O)CN(CCN(CC(=O)O)CC(=O)O)CCN(CC(=O)O)CC(=O)O,,inactive
CC1CCC(C(C)CS)CC1S (configuration not stated),53.7 µM (active),
O=c1cc(-c2ccccc2)oc2cc(O)cc(O)c12,,inactive
O=C[C@H](O)[C@H](O)[C@H](O)CO,,inactive
CCCCCCCCC,,inactive
C[C@H]1C[C@@H]2[C@H]([C@@H](O)C[C@@]3(C)[C@H]2CC[C@]3(O)C(=O)CO)[C@@]2(C)C=CC(=O)C=C12,,inactive
CCn1c2ccccc2c2cc(N)ccc21,,inactive
C=CC(C)(O)CCC=C(C)CCC=C(C)C (configuration not stated),,inactive
CC(C=O)Cc1ccc(C(C)C)cc1 (configuration not stated),49.1 µM (active),
NCCNCCN,,inactive
C#C[C@]1(O)CC[C@H]2[C@@H]3CCC4=Cc5oncc5C[C@]4(C)[C@H]3CC[C@@]21C,176 µM (active),
Cc1ccc(Nc2ccc(O)c3c2C(=O)c2ccccc2C3=O)cc1,,inactive
O=C1CCCCCCCCCCOCCCCO1,40 µM (active),
CC(C)(COC(=O)c1ccccc1)COC(=O)c1ccccc1,,inactive

SMILES,AC50,outcome
NCCCN1CCOCC1,,inactive
OCCOCCOCCOCCO,,inactive
CCCc1c(OCCCOc2ccc(OCC(=O)O)cc2)ccc(C(C)=O)c1O,0.322 µM (active),
C=C(C)C(=O)O[C@H]1C[C@@H]2CC[C@@]1(C)C2(C)C,,inactive
COC(=O)Cc1cccc2ccccc12,,inactive
c1ccc2c(c1)c1cccc3ccc4cccc2c4c31,,inactive
CNCCCC12CCC(c3ccccc31)c1ccccc12,,inactive
Nc1cc([N+](=O)[O-])ccc1O,,inactive
CC1(C)CCC(C)(C)c2cc(C(=O)Nc3ccc(C(=O)O)cc3)ccc21,,inactive
Cc1ccc2sc3cccc(C)c3c2c1,,inactive
O=C(OCc1ccccc1)C(=O)OCc1ccccc1,,inactive
CCCCCC(CO)CCC (configuration not stated),,inactive
Clc1cccc(Cl)n1,,inactive
CCCCC(CC)COC(=O)/C=C\C(=O)OCC(CC)CCCC (configuration not stated),,inactive
CC1(C)C(=O)N(Br)C(=O)N1Cl,,inactive
O=C(Cl)c1cccc(C(=O)Cl)c1,,inactive
O=S(=O)(O)c1cccc2c(S(=O)(=O)O)cccc12,,inactive
Cc1ccc2n[nH]nc2c1,,inactive
